High-throughput results: PubChem, National Center for Advancing Translational Sciences (NCATS)
RE007 growth inh = qHTS Assay for Inhibitors of the HIV-1 protein Vpr. S. pombe RE007 Vpr strain, BacTiter-Glo ATP luminescence, 24 h. Potency, µM (series often up to 92.2 µM), without a hit: top-dose activity change, negative = less growth, actives largely listed as inhibitors. 0.21% of 360,000 active; active = well fitted falling curve with a large enough effect; inconclusive = small, poorly fitted or top-dose-only effect; inactive = no such curve, though single readings can be large or run the other way; note: nearly all actives have a fitted effect of over 50% in size
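Fission yeast strain RE007, carrying one chromosomally integrated HIV-1 vpr copy, was seeded at OD 0.01 in PMG+AL medium with 23 nL pinned compound. After 24 h at 30 °C and 99% humidity, viability was read by BacTiter-Glo luminescence.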
Sm TGR block = qHTS Assay for the Inhibitors of Schistosoma Mansoni Peroxiredoxins | Schistosoma mansoni thioredoxin glutathione reductase (TGR), Q962Y6 | purified TGR, DTNB reduction, TNB absorbance 405 nm | Potency, µM (doses to about 114 µM), inactives show at the highest dose activity change, negative = inhibition, actives largely listed as inhibitors | 3% of 360,000 active | AID 485364, 2010; note: nearly all actives have a fitted effect of over 60% in size
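Kinetic colorimetric format: TGR-catalysed, NADPH-driven DTNB reduction monitored via TNB absorbance. Enzyme dispensed at 20 nM; compound exposure 15 min at room temperature before reaction start.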
Giardia FBPA inh = qHTS Assay for Inhibitors of Fructose-1,6-bisphosphate Aldolase from Giardia Lamblia. A8B2U2. purified Giardia FBPA. Potency, µM (series often up to 59.6 µM), without a hit: at the top dose activity, negative = inhibition, most hits filed as inhibitors. 0.71% of 290,000 active. AID 2451, 2010; note: nearly all actives have a fitted effect of over 55% in size
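Giardia FBPA (40 nM reagent) was preincubated 10 min at RT with compound (up to 57.5 uM final), then substrate plus GAPDH/TPI/NAD/arsenate coupling system with diaphorase/resazurin was added; resorufin fluorescence (525/598 nm) was read after 20 min.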
Tb PYK inh = qHTS of Trypanosoma Brucei Inhibitors; pyruvate kinase (Trypanosoma brucei), Q57TT1; TbPYK enzyme, Kinase-Glo Plus ATP luminescence, 45 min; Potency, µM (series often up to 76.8 µM), for inactives: at the top dose activity, negative = inhibition, usual class: inhibitors; 0.12% of 410,000 active; AID 624173, 2012; note: nearly all actives have a fitted effect of over 50% in size
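Assay buffer: 50 mM TEA pH 7.2, 100 mM KCl, 10 mM MgCl2, 0.05% BSA, 0.01% Tween-20. Pyruvate kinase from T. brucei plus substrate met compound, then ADP (130 uM final). Luminescence was read post 45 min RT.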
LmPK inhibitor = qHTS Assay for Inhibitors of Leishmania Mexicana Pyruvate Kinase (LmPK); 0.37% of 290,000 active; Potency, µM (top dose mostly 57.5 µM), for inactives: at the highest dose activity change, negative = inhibition, actives largely listed as inhibitors; AID 1721, 2009; Q27686; purified LmPK, Kinase-Glo ATP luminescence, 1 h
Target sequence (Q27686 whole entry, looked up): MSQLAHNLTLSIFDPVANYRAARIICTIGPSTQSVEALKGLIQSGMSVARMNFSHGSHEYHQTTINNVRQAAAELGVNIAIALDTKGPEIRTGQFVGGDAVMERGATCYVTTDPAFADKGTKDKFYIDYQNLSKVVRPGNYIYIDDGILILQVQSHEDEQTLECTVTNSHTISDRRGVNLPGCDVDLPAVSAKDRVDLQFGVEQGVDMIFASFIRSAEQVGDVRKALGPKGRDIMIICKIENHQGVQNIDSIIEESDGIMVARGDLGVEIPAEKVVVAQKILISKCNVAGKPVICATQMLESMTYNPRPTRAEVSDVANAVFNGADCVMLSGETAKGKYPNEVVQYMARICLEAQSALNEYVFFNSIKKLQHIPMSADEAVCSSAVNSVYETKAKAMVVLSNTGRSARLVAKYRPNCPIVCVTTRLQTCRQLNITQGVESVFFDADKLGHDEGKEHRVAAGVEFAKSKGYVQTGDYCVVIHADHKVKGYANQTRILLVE
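0.1 nM LmPK, 0.5 mM PEP, 0.1 mM ADP; 50 mM imidazole pH 7.2, 7 mM MgCl2, 50 mM KCl; 1 h RT. Kinase-Glo luminescence readout, normalized to no-enzyme (full inhibition) and uninhibited wells.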
* hit, by the source's call; ? = inconclusive; · = no result given; [ ] = another dose, or the depositor's remark. This is a sample that favours compounds with a hit; in the whole collection about 3.3% have one here. Unless noted, calls come from the whole dose curve; as a rule, active = well fitted curve in the direction sought with a large enough effect; inconclusive = small, poorly fitted or top-dose-only effect, or another doubt; inactive = no such curve, though single readings can be large; an effect the other way counts as inactive or inconclusive. % is set by controls: 0 for no effect and ±100 for the full control effect; potency is the fitted concentration of half-maximal effect.

SMILES | RE007 growth inh | Sm TGR block | Giardia FBPA inh | Tb PYK inh | LmPK inhibitor
COc1ccc(N2CSC3=C(C#N)C(c4cc(OC)ccc4OC)CC(=O)N3C2)c(OC)c1 (stereo unspecified) | -11% | ? | 1.6µM* | 7.9µM* | 2%
CNc1c([N+](=O)[O-])ncn1C | 3% | 5% | 4% | -10% | -9%
N#CC(C#N)=Cc1ccc(-c2ccccc2F)o1 | 16% | 4µM* | 4% | 1% | -1%
CC1(C)CC(=O)C(C=NCCN2CCN(C3CC(=O)N(c4ccc(Br)cc4)C3=O)CC2)=C(O)C1 (stereo unspecified) | ? | 50µM* | 4% | 2% | -7%
O=C(NNc1ccc(O)cc1)c1ccc(Br)cc1 | -16% | 22µM* | -16% | -12% | -21%
O=C(CSc1ccc2nnc(-c3ccccn3)n2n1)NCc1ccco1 | 9% | 40µM* | -21% | -8% | 3%
O=C(O)c1cccc(N2C(=O)CCC2=O)c1 | · | -6% | 3% | · | -4%
CSc1nnc(NC(=O)c2nc(S(=O)(=O)Cc3ccccc3F)ncc2Cl)s1 | -7% | 28µM* | ? | -6% | 7%
COc1ccc([N+](=O)[O-])cc1N(CC(O)CN1CCOCC1)S(=O)(=O)c1ccccc1 (stereo unspecified) | -15% | 10% | 7% | -6% | 1%
Cc1cc(C=O)c(C)n1-c1cc(C(F)(F)F)ccc1N1CCOCC1 | -4% | 50µM* | 2% | 6% | 4%
O=C1C(Cl)=C(N2CCC(C(=O)O)CC2)C(=O)c2ccccc21 | -24% | -2% | ? | 1% | ?
CCOc1ccc(NC(=O)c2nc(S(=O)(=O)Cc3ccccc3F)ncc2Cl)cc1 | · | 7.1µM* | · | -8% | ·
CCOC(=O)c1c(C)oc2c1c(C(c1cccnc1)N1CCCCC1)c(O)c1ccccc12 (stereo unspecified) | -5% | 0.71µM* | ? | -8% | 5%
COc1cc(-c2nc3sccn3c2Nc2c(C)cccc2C)ccc1O | · | 1.1µM* | · | -34% | ·
O=C(CSc1ccc2nnc(-c3ccccc3)n2n1)NCc1ccco1 | 9% | 45µM* | 1% | -2% | 5%
Cc1nc(NS(=O)(=O)c2ccccc2)sc1NC(=O)OCCN(C)C | 18% | 32µM* | ? | -8% | -6%
Cc1[nH]c(=O)[nH]c(=O)c1/C=N/NC(=O)[C@@H](NC(=O)OC(C)(C)C)C(C)C | 4% | 35µM* | 8% | 7% | 2%
N#CC(C#N)=C1c2cc(S(N)(=O)=O)ccc2-c2ccc(S(N)(=O)=O)cc21 | -24% | 4.5µM* | ? | -6% | 3%
O=C1CC(N2CCN(c3nc4ccccc4s3)CC2)C(=O)N1Cc1cccs1 (stereo unspecified) | -24% | 11µM* | 2% | -6% | 5%
CSCC[C@H](NC(=O)C1CCN(S(=O)(=O)c2ccc(C)cc2)CC1)C(=O)NCC1CCCO1 (stereo partly specified) | 7% | -19% | 0% | 2% | -1%
N#Cc1ccc(NC(=S)Nc2ccccc2)cc1 | -4% | 45µM* | -6% | -3% | 3%
CC1(C)CC(CCNC(=O)CCl)(c2ccccc2)CCO1 (stereo unspecified) | -3% | 45µM* | -1% | -6% | 2%
Cc1cccc(S(=O)(=O)N2CN(Cc3ccco3)c3nc4ccccc4nc32)c1 | -23% | 18µM* | 0% | -6% | 5%
COc1ccc(OC2OC3COC(C)(C)OC3C(O)C2NC(C)=O)cc1 (stereo unspecified) | 8% | -4% | 5% | -2% | -4%
Cc1cc(C(=O)N/N=C/c2ccc3c(c2)OCO3)c(C)o1 | ? | 0% | -3% | 4% | 14µM*
SMILES | RE007 growth inh | Sm TGR block | Giardia FBPA inh | Tb PYK inh | LmPK inhibitor
NC(=O)N/N=C1\c2ccccc2-c2c(C(N)=O)cccc21 | 35% | -28% | 5% | 2% | -1%
Cc1cc(C(=O)N/N=C/c2ccc([N+](=O)[O-])o2)c(C)o1 | -9% | ? | -8% | -1% | 4%
C=CCNCC#CCOc1ccc(OC)cc1 | 0% | ? | ? | -2% | -5%
CCN(CC)c1ccc(/C=C2\SC(=O)N(C(C)C)C2=O)o1 | ? | 1.8µM* | ? | ? | 0%
Cc1ccc(CNC(=O)C23CN(Cc4ccccc4)CC2C(c2ccc([N+](=O)[O-])cc2)=NO3)o1 (stereo unspecified) | 1% | -18% | 12% | -9% | 6%
Cc1nc(S/C(=C\c2ccc(-c3ccc(C(=O)O)c(Cl)c3)o2)C(=O)O)n[nH]1 | 20% | 35µM* | -27% | ? | -1%
COc1ccc(-c2coc3cc(O[C@@H]4O[C@H](CO)[C@@H](O)[C@H](O)[C@H]4O)c(OC)cc3c2=O)cc1 | -9% | · | · | 12% | ·
Cc1cc(N2C(=O)CC(N3CCC(n4c(=O)[nH]c5ccccc54)CC3)C2=O)no1 (stereo unspecified) | ? | 22µM* | -11% | -28% | -3%
COc1ccc([C@]23Cc4cc(OC)c(OC)cc4C(O2)c2c(cc(C)oc2=O)O3)cc1 | · | 7.1µM* | -4%[12.9 µM] | · | 1%[11.5 µM]
COc1ccc(NC(=O)CCNS(=O)(=O)c2cccc(C(C)=O)c2)cc1S(N)(=O)=O | 2% | 1% | 8% | 1% | 4%
CC1Oc2ccccc2N(Cc2cccc(F)c2)C1=O (stereo unspecified) | -3% | 89µM* | 4% | -4% | 7%
O=C(O)C[C@@H]1C(=O)O[C@@H]2C(COC(=O)c3cc(O)c(O)c(O)c3)O[C@@H](OC(=O)c3cc(O)c(O)c(O)c3)[C@@H](OC(=O)c3cc(O)c(O)c4c3[C@H]1[C@H](O)C(=O)O4)[C@H]2OC(=O)c1cc(O)c(O)c(O)c1 (stereo partly specified) | · | 16µM* | 4µM* | · | 7%
Cc1cc(C)cc(Cn2c(C)c(C(=O)N(C)Cc3ccc(F)cc3)sc2=O)c1 | 4%[18.4 µM] | · | · | 0% | ·
O=C1CCCN1CCCNC(=S)Nc1ccc(Br)cc1Cl | 1% | 14µM* | -3% | -13% | -7%
CC(C)(C)OC(=O)N1CC=C2C(C#N)=C(N)C(C#N)(C#N)C(c3cccs3)C2C1 (stereo unspecified) | 14% | ? | ? | 4% | 0%
Cc1cccc(NC(=O)C2C(C(=O)O)C3C=CC2C32CC2)c1C (stereo unspecified) | 2% | 9%[11.4 µM] | 2% | -17% | 8%
CCc1cc2c(SCC#N)ncnc2s1 | -17% | · | 4% | -1% | -3%
CC1=C/C(=N\OS(=O)(=O)c2ccccc2)C(C(C)C)=CC1=O | ? | ? | 11µM* | -3% | -3%
